Experimental findings from article PMC5836133, “The intracellular immune receptor Rx1 regulates the DNA-binding activity of a Golden2-like transcription factor” are described below.

Whole data set: some 16,000 sequences, median “e-score” near -0.044, cut for the highest 2% near 0.38. The list comes from a sample in which the highest values are over-represented; it also holds similar and randomly drawn sequences.

The target of the experiment is T1, GST-NbGlk1(82-244) (Nicotiana benthamiana).
T1 chain: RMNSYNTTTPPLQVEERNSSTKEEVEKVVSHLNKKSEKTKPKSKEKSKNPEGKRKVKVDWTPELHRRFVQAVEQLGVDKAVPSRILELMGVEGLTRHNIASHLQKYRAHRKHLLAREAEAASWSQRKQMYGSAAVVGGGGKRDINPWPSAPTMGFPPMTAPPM
Kind of experiment: protein-binding microarray; NbGlk1 is a Golden2-like transcription factor of Nicotiana benthamiana; high values mean tight binding. As to conditions: protein: recombinant; tags: GST (pTH6838); dsDNA, one strand shown.
For ATTGCGTA, the binding signal came out at 0.367 ± 0.0361 E-score.

For ATTTTCTC, the binding signal amounted to 0.316 ± 0.054 E-score. As to AGATATCT, the binding signal came out at 0.48 ± 0.00495 E-score. Next, ATTATCCC: 0.261 ± 0.0646 E-score; ATTTTAGA: 0.221 ± 0.0235 E-score; AGGAAATA: 0.239 ± 0.0792 E-score. Turning to ATCTTTAG, the binding signal was 0.26 ± 0.0391 E-score. Next, ATCCCACA: 0.234 ± 0.0752 E-score; ACGCTGAT: 0.235 ± 0.108 E-score; ATTTTCAC: 0.34 ± 0.0212 E-score.

As to AATCCGAG, the binding signal is 0.384 ± 0.0199 E-score. Next, ATATCATG: 0.373 ± 0.00698 E-score. Next, ATCTCAAA: 0.337 ± 0.00799 E-score. In the case of ATCAAATC, the binding signal was found to be 0.36 ± 0.00877 E-score.

With AAATACGG, the binding signal came out at 0.207 ± 0.0643 E-score.

For ACGGAAAT, the binding signal amounted to 0.345 ± 0.0654 E-score. Next, AATCCAGT: 0.398 ± 0.00993 E-score; AAATATCT: 0.407 ± 0.0254 E-score. As for AATCAGTG, the binding signal was determined as 0.266 ± 0.0198 E-score. Then ACCGGATC, with 0.21 ± 0.0564 E-score. As for ATCCGCTG, the binding signal is 0.261 ± 0.0225 E-score.

For the sequence ATCTAATC, the binding signal is 0.331 ± 0.07 E-score. Next, ATCCGAGA: 0.308 ± 0.0203 E-score; ACGATCCT: 0.272 ± 0.0244 E-score. With CAAATCCG, the binding signal came out at 0.389 ± 0.00882 E-score.

For ATATACAG, the binding signal stood at 0.262 ± 0.0848 E-score. Next, AAAGTAAT: 0.215 ± 0.0195 E-score; ATCGTGGA: 0.273 ± 0.0839 E-score; ATCTAGTA: 0.316 ± 0.0615 E-score. Then ACTGGAAT, with 0.256 ± 0.0159 E-score; and AGATAGAT, with 0.267 ± 0.0623 E-score. As for AATCGATT, the binding signal is 0.353 ± 0.0155 E-score.

In the case of AGTGATAT, the binding signal stood at 0.298 ± 0.0207 E-score. On to ATTCTTGG, for which the binding signal was 0.242 ± 0.0219 E-score. Next, AAATCTGA: 0.469 E-score; ATATCCGG: 0.436 ± 0.0135 E-score. Regarding AATAAAAT, the binding signal is 0.285 ± 0.0273 E-score.

Turning to CAGAATCC, the binding signal was 0.447 ± 0.0238 E-score. For AATCCCAT, the binding signal amounted to 0.331 ± 0.00747 E-score.

On to AGATCCGG, for which the binding signal was 0.291 ± 0.0113 E-score. Then ATCTCACC, with 0.317 ± 0.00666 E-score.

For the sequence ATCAGAAT, the binding signal came out at 0.275 ± 0.0769 E-score.

On to AAAATCGC, for which the binding signal turned out to be 0.405 ± 0.00862 E-score. Then ATTCTGTG, with 0.25 ± 0.0953 E-score; and ATCCGCTA, with 0.353 ± 0.0323 E-score. Consider ATTGCAAA, for which the binding signal worked out at 0.212 ± 0.0169 E-score.

As to AGATTCCT, the binding signal turned out to be 0.4552 ± 0.00311 E-score.

On to ATCCCGCA, for which the binding signal amounted to 0.289 ± 0.00853 E-score. Next, AAATTTGC: 0.224 ± 0.0355 E-score; AAGCATAT: 0.213 ± 0.0284 E-score.

Regarding ATCTTAGA, the binding signal came to 0.243 ± 0.155 E-score. Next, AAATTCCC: 0.294 ± 0.0591 E-score; ATTTTTAG: 0.235 ± 0.0033 E-score; AATCTGGC: 0.416 ± 0.0222 E-score. Then AATTCTAT, with 0.22 ± 0.114 E-score; and ATCTAAAA, with 0.244 ± 0.06 E-score. Next, ATTTCACC: 0.214 ± 0.151 E-score; ATCTCTGA: 0.269 ± 0.143 E-score; CAAGATTC: 0.406 ± 0.00476 E-score.

In the case of ATTTCAAA, the binding signal worked out at 0.231 ± 0.179 E-score. As to CAATCAAA, the binding signal was found to be 0.214 ± 0.036 E-score. With AAATCCGC, the binding signal is 0.432 ± 0.0197 E-score.

As to ATCCTCAA, the binding signal was determined as 0.322 ± 0.0217 E-score. Regarding AATCTGAA, the binding signal was 0.444 ± 0.0239 E-score. In the case of AATCGCAA, the binding signal amounted to 0.359 ± 0.0518 E-score. Next, AATCTGAT: 0.414 ± 0.0225 E-score; AAAATCAG: 0.381 ± 0.0189 E-score; CAATCCAA: 0.298 ± 0.0654 E-score. Consider AAGATATA, for which the binding signal stood at 0.3097 ± 0.00108 E-score. Next, AGGATACG: 0.357 ± 0.0118 E-score; CAGATTCG: 0.438 ± 0.0122 E-score. Next, CAGATCCA: 0.23 ± 0.064 E-score. Then AGATATAT, with 0.316 ± 0.0185 E-score.

For the sequence ATTCTAAA, the binding signal turned out to be 0.221 ± 0.0153 E-score. As for ATCTCGTA, the binding signal is 0.376 ± 0.0288 E-score. For the sequence ATATCATA, the binding signal turned out to be 0.307 ± 0.0181 E-score. Regarding AAAATTTT, the binding signal worked out at 0.271 ± 0.0157 E-score. Next, ATCGCACC: 0.247 ± 0.126 E-score; AGATCCCC: 0.378 ± 0.0125 E-score.

Turning to AACTAGAT, the binding signal was 0.208 ± 0.0834 E-score.

With CAGAGATC, the binding signal was found to be 0.312 ± 0.0606 E-score. Then ATATCTTG, with 0.436 ± 0.0173 E-score; and ATAAATCA, with 0.239 ± 0.0998 E-score; and AGTGAAAT, with 0.208 ± 0.0317 E-score.

Turning to ATATTCGA, the binding signal was found to be 0.293 ± 0.0238 E-score.

As for ACGAATCA, the binding signal came to 0.247 ± 0.0177 E-score.

As to AATCCGTC, the binding signal came to 0.39 ± 0.0333 E-score. Next, ATTACGAA: 0.341 ± 0.0714 E-score; AATCCTGC: 0.356 ± 0.0181 E-score; ATGATCGC: 0.232 ± 0.0162 E-score.

ATAAATCC: the binding signal was 0.244 ± 0.0187 E-score. Then AGAATTCG, with 0.221 ± 0.0588 E-score; and AATTTCAT, with 0.238 ± 0.0823 E-score; and ATTAAATC, with 0.217 ± 0.0673 E-score.

On to AAAGATAT, for which the binding signal amounted to 0.342 ± 0.0309 E-score. As to AAGATTTC, the binding signal amounted to 0.477 ± 0.00488 E-score.

On to ATAACGTA, for which the binding signal came out at 0.205 ± 0.0524 E-score. Regarding AGATTCAC, the binding signal stood at 0.289 ± 0.0335 E-score. Next, AGTAATCC: 0.369 ± 0.00994 E-score. As for ATTTTTCA, the binding signal was 0.253 ± 0.137 E-score.

ATATCCCC: the binding signal was 0.36 ± 0.0106 E-score.

Take ATATTTTC: the binding signal stood at 0.363 ± 0.0153 E-score. Then AGATTACA, with 0.477 ± 0.0126 E-score; and ATCTAGAT, with 0.398 ± 0.0867 E-score; and ATCTCTTG, with 0.379 ± 0.0245 E-score. Next, ATTCCCCG: 0.32 ± 0.0628 E-score; AATCCGGC: 0.3885 ± 0.00169 E-score. Next, ATTTCGAA: 0.316 ± 0.0613 E-score; AAGAATCA: 0.3254 ± 0.00141 E-score; ATTCCATG: 0.229 ± 0.0434 E-score.

Regarding ATCTCTAC, the binding signal was 0.297 ± 0.0234 E-score. Then ATTCTTCA, with 0.324 ± 0.0737 E-score; and AGAATAAT, with 0.206 ± 0.0577 E-score; and AGATCGGG, with 0.239 ± 0.0369 E-score.

As to AGAAATCG, the binding signal was determined as 0.338 ± 0.0619 E-score. On to AATCCTGA, for which the binding signal came out at 0.399 ± 0.0138 E-score. Take AGAGATTA: the binding signal stood at 0.298 ± 0.025 E-score. Next, ATTCCAAC: 0.2142 ± 0.000545 E-score; AGAGATCG: 0.303 ± 0.0386 E-score; ACGCGTAT: 0.211 ± 0.0436 E-score. Next, AGGTAAAT: 0.205 ± 0.0739 E-score; AGATCCCA: 0.219 ± 0.0112 E-score; ATACGCTA: 0.239 ± 0.0564 E-score. ATGATTTC: the binding signal came to 0.387 ± 0.0129 E-score. Regarding AAGGGATT, the binding signal came to 0.3179 ± 0.00237 E-score. Turning to ACTGAGAT, the binding signal is 0.247 ± 0.0201 E-score.

Regarding AATCACGA, the binding signal is 0.339 ± 0.0266 E-score. Then ATTCCGGA, with 0.232 ± 0.0263 E-score; and ATAACGCA, with 0.2 ± 0.0382 E-score; and ATATACGA, with 0.236 ± 0.0113 E-score. Then ATCTTGAC, with 0.272 ± 0.0538 E-score; and ATTACGGC, with 0.278 ± 0.0482 E-score; and AAATTCTG, with 0.235 ± 0.065 E-score. Next, ACATAGAT: 0.223 ± 0.0149 E-score; ACGCGGAT: 0.235 ± 0.023 E-score; ATCGAATC: 0.354 ± 0.00608 E-score.

For AAAAGATT, the binding signal came out at 0.388 ± 0.0102 E-score. Next, CAAAATCA: 0.314 ± 0.00439 E-score; CAATCCGG: 0.328 ± 0.0049 E-score; AATTTCGG: 0.245 ± 0.0953 E-score. Regarding AGATTGTG, the binding signal is 0.421 ± 0.0279 E-score. Next, AGGAATCG: 0.295 ± 0.0158 E-score; ATAATCAG: 0.222 ± 0.0278 E-score; AATAGATA: 0.245 ± 0.0719 E-score. Then ATTTCGGA, with 0.309 ± 0.0179 E-score; and ATCTGGAA, with 0.351 ± 0.0575 E-score.

With ATTCTATC, the binding signal amounted to 0.261 ± 0.0903 E-score. Take ATTACGGA: the binding signal came out at 0.366 ± 0.0276 E-score.

Take AGAAGATA: the binding signal worked out at 0.26 ± 0.0155 E-score. Next, ATCTCAAT: 0.245 ± 0.0732 E-score; ATTCAGGA: 0.206 ± 0.0808 E-score; ACTGCGAT: 0.208 ± 0.0497 E-score. Then AATCCAAT, with 0.408 ± 0.0114 E-score.

In the case of ATCCTAGC, the binding signal is 0.237 ± 0.018 E-score. Next, AAGATATC: 0.4749 ± 0.00348 E-score; AGCAAATA: 0.221 ± 0.0663 E-score; AACGAATC: 0.367 ± 0.0566 E-score.

Consider ATCTGAGC, for which the binding signal was found to be 0.219 ± 0.0796 E-score. Then ATTCCCAA, with 0.344 ± 0.0159 E-score; and ATCTCCAA, with 0.342 ± 0.0598 E-score. Next, ATCCTATA: 0.326 ± 0.0829 E-score; AATTCCCG: 0.27 ± 0.108 E-score. Then AAATTCGC, with 0.284 ± 0.0251 E-score; and ATCCGGAC, with 0.272 ± 0.0502 E-score. AGATCTAT: the binding signal came out at 0.337 ± 0.0129 E-score. For the sequence AACAAATC, the binding signal was found to be 0.302 ± 0.043 E-score.

With AAAGTATC, the binding signal is 0.243 ± 0.0118 E-score.

As to AAGATTTG, the binding signal stood at 0.3926 ± 0.000402 E-score. Next, AGATCCTC: 0.387 ± 0.0145 E-score; ATATTTCG: 0.347 ± 0.00521 E-score; AATCCATC: 0.367 ± 0.0565 E-score. Then ATGAGATC, with 0.369 ± 0.0039 E-score. Turning to AAATTCTA, the binding signal is 0.245 ± 0.0867 E-score. With ATTCTCCA, the binding signal stood at 0.31 ± 0.0567 E-score. Turning to AAAATCTC, the binding signal was 0.4529 ± 0.00114 E-score. Then ACGGAATA, with 0.264 ± 0.0173 E-score.
